# Source: the supplement of paper PMC10037445
# The full ranking holds about 2,900 compounds; the median of “NF-kB SEAP reporter activity, fold change vs agonist alone” is about 0.99, and the highest 2% start at about 2.6. Shown is part of a subset that was picked to be rich in the highest values.
# Experiments:
# [1] = system: RAW-Dual; assay: NF-kB SEAP reporter activity, fold change vs agonist alone; higher = enhanced NF-kB activity; conditions: cytotoxicity flag (confluency mask): not cytotoxic
# Summary of the method: (§1)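 Reporter activity is given as fold change relative to agonist-alone wells. To measure it, 50 nL of library stock was pin-tooled onto RAW-Dual macrophages (50,000 cells/well, DMEM, 384-well plates), a PRR agonist followed 1 h later, and cells stayed at 37 °C, 5% CO2. Twenty hours on, supernatant was assayed for IRF (QuantiLuc luminescence) and NF-κB (QuantiBlue, 620 nm absorbance), and wells under 70% of agonist-control IncuCyte confluency in both mask sets were marked cytotoxic.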
# [2] = system: RAW-Dual; assay: NF-kB SEAP reporter activity, fold change vs agonist alone; cytotoxicity flag (confluency mask): not cytotoxic; higher = enhanced NF-kB activity
# Summary of the method: as §1
# [3] = library stock concentration (final ~1000-fold dilution): 10 mM, agonist: Imiquimod (TLR7) […]
# [4] = library stock concentration (final ~1000-fold dilution): 10 mM, agonist: MPLA (TLR4) […]
# [5] = agonist: ODN 1826 (TLR9) 0.5 ug/mL
# [6] = agonist: Pam2CSK4 (TLR2/6) 0.1 ug/mL
# [7] = agonist: Pam3CSK4 (TLR2/1) 0.1 ug/mL
smiles,measurement,setting,value
COc1cnc(NS(=O)(=O)c2ccc(N)cc2)nc1,NF-kB SEAP reporter activity,[1]; [3],0.927
same,NF-kB SEAP reporter activity,[1]; [4],1.02
COc1ccc(S(=O)(=O)Nc2cccnc2Nc2ccc(O)cc2)cc1,NF-kB SEAP reporter activity,[1]; [3],2.48
same,NF-kB SEAP reporter activity,[1]; [4],1.92
COc1ccc(S(=O)(=O)Nc2cccnc2Nc2ccc(O)cc2)cc1 (library stock concentration (final ~1000-fold dilution): 10 mM),NF-kB SEAP reporter activity,[2]; agonist: LPS (TLR4) 0.1 ug/mL,4.93
same,NF-kB SEAP reporter activity,[2]; [5],3.17
same,NF-kB SEAP reporter activity,[2]; [6],1.86
same,NF-kB SEAP reporter activity,[2]; [7],2.22
COc1cc(Nc2nc3ccccc3nc2NS(=O)(=O)c2ccc(NC(=O)c3ccc(C)c(OC)c3)cc2)cc(OC)c1 (library stock concentration (final ~1000-fold dilution): 10 mM),NF-kB SEAP reporter activity,[2]; agonist: LPS (TLR4) 0.1 ug/mL,2.08
same,NF-kB SEAP reporter activity,[2]; [5],1.04
same,NF-kB SEAP reporter activity,[2]; [6],0.51
same,NF-kB SEAP reporter activity,[2]; [7],0.561
CCC(C)n1cc(C)c2c(C(=O)NCc3c(C)cc(C)[nH]c3=O)cc(-c3ccc(N4CCNCC4)nc3)cc21 (stereo not drawn),NF-kB SEAP reporter activity,"[1]; library stock concentration (final ~1000-fold dilution): 2 mM, agonist: Imiquimod (TLR7) […]",0.954
same,NF-kB SEAP reporter activity,"[1]; library stock concentration (final ~1000-fold dilution): 2 mM, agonist: MPLA (TLR4) […]",0.941
CCC(C)n1cc(C)c2c(C(=O)NCc3c(C)cc(C)[nH]c3=O)cc(-c3ccc(N4CCNCC4)nc3)cc21 (stereo not drawn) (library stock concentration (final ~1000-fold dilution): 2 mM),NF-kB SEAP reporter activity,[2]; agonist: LPS (TLR4) 0.1 ug/mL,1.17
same,NF-kB SEAP reporter activity,[2]; [5],0.973
same,NF-kB SEAP reporter activity,[2]; [6],0.979
same,NF-kB SEAP reporter activity,[2]; [7],1.07
COc1ccc(-c2cc(=O)c3c(O)c(OC)c(O)c(OC)c3o2)cc1,NF-kB SEAP reporter activity,[1]; [3],0.931
same,NF-kB SEAP reporter activity,[1]; [4],1.09
COc1ccc(-c2cc(=O)c3c(O)c(OC)c(O)c(OC)c3o2)cc1 (library stock concentration (final ~1000-fold dilution): 10 mM),NF-kB SEAP reporter activity,[2]; agonist: LPS (TLR4) 0.1 ug/mL,1.27
same,NF-kB SEAP reporter activity,[2]; [5],0.993
same,NF-kB SEAP reporter activity,[2]; [6],1.14
same,NF-kB SEAP reporter activity,[2]; [7],1.05
CC1(C(=O)O)CCC2(C)CCC3(C)C(=CC(=O)C4C5(C)CCC(OC6OC(C(=O)O)C(O)C(O)C6OC6OC(C(=O)O)C(O)C(O)C6O)C(C)(C)C5CCC43C)C2C1.N.N (stereo not drawn),NF-kB SEAP reporter activity,[1]; [3],0.926
same,NF-kB SEAP reporter activity,[1]; [4],1.03
CC1(C(=O)O)CCC2(C)CCC3(C)C(=CC(=O)C4C5(C)CCC(OC6OC(C(=O)O)C(O)C(O)C6OC6OC(C(=O)O)C(O)C(O)C6O)C(C)(C)C5CCC43C)C2C1.N.N (stereo not drawn) (library stock concentration (final ~1000-fold dilution): 10 mM),NF-kB SEAP reporter activity,[2]; agonist: LPS (TLR4) 0.1 ug/mL,0.96
same,NF-kB SEAP reporter activity,[2]; [5],0.88
same,NF-kB SEAP reporter activity,[2]; [6],0.866
same,NF-kB SEAP reporter activity,[2]; [7],1.15
CC(C)n1nc(-c2ccc3oc(N)nc3c2)c2c(N)ncnc21 (library stock concentration (final ~1000-fold dilution): 10 mM),NF-kB SEAP reporter activity,[2]; agonist: LPS (TLR4) 0.1 ug/mL,2.03
same,NF-kB SEAP reporter activity,[2]; [5],1.69
same,NF-kB SEAP reporter activity,[2]; [6],0.647
same,NF-kB SEAP reporter activity,[2]; [7],0.973
CC(C)n1nc(-c2ccc(NC(=O)Nc3cc(C(F)(F)F)ccc3F)cc2)c2c(N)ncnc21 (library stock concentration (final ~1000-fold dilution): 10 mM),NF-kB SEAP reporter activity,[2]; agonist: LPS (TLR4) 0.1 ug/mL,0.398
same,NF-kB SEAP reporter activity,[2]; [5],0.196
same,NF-kB SEAP reporter activity,[2]; [6],0.0706
same,NF-kB SEAP reporter activity,[2]; [7],0.216
CC(C)n1nc(-c2cc3cc(O)ccc3[nH]2)c2c(N)ncnc21,NF-kB SEAP reporter activity,[1]; [3],0.933
same,NF-kB SEAP reporter activity,[1]; [4],0.941
CC(C)n1nc(-c2cc3cc(O)ccc3[nH]2)c2c(N)ncnc21 (library stock concentration (final ~1000-fold dilution): 10 mM),NF-kB SEAP reporter activity,[2]; agonist: LPS (TLR4) 0.1 ug/mL,3.13
same,NF-kB SEAP reporter activity,[2]; [5],0.998
same,NF-kB SEAP reporter activity,[2]; [6],1.01
same,NF-kB SEAP reporter activity,[2]; [7],0.904
CC(C)n1nc(-c2ccc(NC(=O)Nc3cc(C(F)(F)F)ccc3F)cc2)c2c(N)ncnc21,NF-kB SEAP reporter activity,[1]; [3],0.149
same,NF-kB SEAP reporter activity,[1]; [4],0.261
CC(C)n1nc(-c2ccc3oc(N)nc3c2)c2c(N)ncnc21,NF-kB SEAP reporter activity,[1]; [3],1.76
same,NF-kB SEAP reporter activity,[1]; [4],2.1
